# Source: PubChem
# The list is not random: actives were taken first. Their share in the collection is about 4.2%.
# RecA intein inh = Mtb RecA intein splicing inhibitors, primary screen, biochemical, fluorescence, HTS. Protein RecA (Mycobacterium tuberculosis (strain ATCC 25618 / H37Rv)), P9WHJ3. cell-free RecA intein splicing. inhibition, % (concentration not given with the values). 0.75% of 290,000 active. AID 2221, 2009; in the data active means inhibition above about 30%;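 further: 0% = vehicle wells and 100% = reference inhibitor control wells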
# Mtb FBA inh = Mtb FBA enzyme inhibitors, primary screen, biochemical, fluorescence, strain H37Rv; Fructose-bisphosphate aldolase (Mycobacterium tuberculosis (strain ATCC 25618 / H37Rv)), …; purified M. tuberculosis FBA, fluorescence read-out; inhibition, % at 1 µM; 2.3% of 360,000 active; AID 588726, 2011; in the data active means inhibition above about 27%;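 further: 0% = vehicle and 100% = reference inhibitor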
# GDH-TPI counter-1 = GDH-TPI coupling enzyme inhibitors, primary screen, artefact control for M. tuberculosis FBA inhibitor project, biochemical, absorbance, full deck | GDH-TPI coupled enzyme counterscreen, NADH absorbance | inhibition, % at 4.8 µM | 1.2% of 360,000 active | AID 588335, 2011;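 further: 0% = DMSO wells and 100% = wells lacking the enzyme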
# CCHFV vOTU inh = CCHFV vOTU protease inhibitors, primary screen, biochemical, Pep-AMC substrate, fluorescence. inhibition, % at 11.5 µM. 0.55% of 370,000 active; further: 0% = vehicle wells with enzyme and 100% = no enzyme wells
# Mtb bLac sens = beta-lactam sensitization of Mtb H37Rv, H37Rv. M. tuberculosis H37Rv growth with meropenem, percent inhibition. inhibition, % at 25 µM. AID 434955, 2010. 0.27% of 330,000 active; call rule not given here;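 further: growth measured after seven days incubation then overnight dye step; 0% = bacteria only wells and 100% = bacteria with antibiotic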
# Mtb FBA inh conf = M. tuberculosis aldolase blockers, biochemical, fluorescence, strain H37Rv, confirmation; purified M. tuberculosis FBA, fluorescence read-out; AID 651616, 2012; inhibition, % at 1 µM; 78% of 5,600 active; shares compounds with Mtb FBA inh; in the data active means inhibition above about 27%;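 further: 0% = vehicle wells and 100% = reference inhibitor wells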
# GDH-TPI counter-2 = GDH-TPI coupling enzyme inhibitors, artefact control for M. tuberculosis FBA inhibitor project, biochemical, fluorescence, high throughput; shares compounds with Mtb FBA inh; GDH-TPI coupled enzyme counterscreen; inhibition, % at 1 µM; 81% of 5,600 active; AID 652141, 2013; in the data active means inhibition above about 10%
# * marks the source's active call; other numbers are inactive results; · = no result given; + = active, no number. Unless noted, no stated cut-off is given here; in the data, active means inhibition above about 30%; inactive means the rest.
SMILES,RecA intein inh,Mtb FBA inh,GDH-TPI counter-1,CCHFV vOTU inh,Mtb bLac sens,Mtb FBA inh conf,GDH-TPI counter-2
O=C(O)COc1ccc(/C=C/c2ccc3cccc([N+](=O)[O-])c3n2)cc1,-99.5,-4.4,25.6,17.9,92.2,·,·
O=C1N(Cc2ccccc2)c2ccccc2C12CCCc1oc(CCc3ccccc3)nc12 (stereo not given),·,·,·,-1.1,·,·,·
O=C(NC1CCCC1)N1CCC(c2nc3ccc(Cl)cc3[nH]2)CC1,·,·,·,-0.2,·,·,·
CCCCn1c(N)c(C(=O)NCc2cccs2)c2nc3ccccc3nc21,75.5*,33.1*,7.0,-14.2,12.2,165.8*,141.8*
CCN1CCN(C(=O)Nc2cccc3ccccc23)CC1,-0.6,43.9*,0.9,-13.4,-3.9,71.1*,72.2*
CCN1CCSc2ccc(C(=O)NCc3ccccc3Br)cc21,-1.6,59.2*,14.8,-45.2,-6.2,0.8,-1.9
COCCCNC(=O)C[C@H]1C[C@@]2(C(=O)OC)C(=C[C@H](C(C)(C)C)O[C@@H]2C)N(Cc2ccco2)C1=O,·,·,·,1.4,·,·,·
N#Cc1ccc(OCCCN2CCC(C(O)(C3=CCCC3)c3ccccc3)CC2)cc1 (stereo not given),·,·,·,0.9,·,·,·
COc1ccc(CNC(=O)c2ccc3c(c2)N(C)CCS3)cc1,-6.7,51.9*,19.9,-133.4,-4.1,86.2*,59.1*
CCOC(=O)c1cnn2c(C)cc(-c3ccccc3)nc12,3.4,53.7*,17.4,-62.9,-1.0,+,+
CCCn1c(=O)c2c(C(=O)OCC)cc(-c3ccco3)nc2n(CCC)c1=O,-0.1,41.0*,6.2,-20.5,·,166.4*,124.3*
OCC(CCc1c[nH]c2ccccc12)c1c[nH]c2ccccc12 (stereo not given),·,·,·,15.3,·,·,·
CN1CCSc2ccc(C(=O)NCc3cccc(Br)c3)cc21,-6.6,66.4*,-2.4,-53.6,-3.1,50.5*,34.8*
COc1cccc(CNC(=O)C2CCN(c3nc(OC)nc(OC)n3)CC2)c1,·,·,·,13.0,·,·,·
COc1cc(/C=N/NC(=O)C(=O)/C=C2\NC3(CCCC3)Cc3ccccc32)ccc1O,-55.7,-7.6,12.2,11.2,-1.3,·,·
CC1(C)Cc2c(c(-c3ccco3)nc3sc4c(NCCCO)ncnc4c23)CO1,·,36.6*,48.1*,-46.6,2.4,43.3*,24.1*
COc1cc(C(=O)Nc2ccc3c(c2)CCN3C(C)=O)cc(OC)c1OC,2.5,-0.1,6.8,7.7,4.3,·,·
COCCN1CN(S(=O)(=O)c2cccc(Cl)c2)c2nc3ccccc3nc21,1.2,29.4*,26.6,-42.8,6.9,53.7*,30.0*
COC(=O)c1cc(OC)nc2c1c(=O)n(C)c(=O)n2C,-0.1,110.3*,7.3,-28.2,-6.4,·,+
O=C1c2nc3cc(-c4ccco4)[nH]n3c(=O)c2CN1Cc1ccccc1,-1.0,97.2*,-0.8,-46.8,-2.3,104.2*,67.1*
CCOC(=O)c1cnn2c(C(F)(F)F)cc(-c3ccco3)nc12,-15.0,52.5*,21.4,-54.0,-6.8,+,159.6*
CN(Cc1ccccc1)C(=O)OCc1cn(Cc2ccc(F)cc2F)nn1,·,·,·,-0.7,·,·,·
COC(=O)c1c(C(=O)OC)c(C)n(Cc2ccco2)c1C,0.2,-1.3,3.7,-0.2,·,·,·
CCN(Cc1cn2cccnc2n1)C1CCCCC1,-3.7,109.3*,-5.0,-39.0,-9.9,-4.0,-2.1
CCc1cc(=O)oc2cc(C)cc(OC(C)C(=O)NC3CC(C)(C)NC(C)(C)C3)c12 (stereo not given),-1.6,72.2*,13.0,-6.3,-6.0,49.1*,42.4*
SMILES,RecA intein inh,Mtb FBA inh,GDH-TPI counter-1,CCHFV vOTU inh,Mtb bLac sens,Mtb FBA inh conf,GDH-TPI counter-2
COC(=O)[C@]12C=CCN1[C@@H](c1ccc(C(F)(F)F)cc1)c1c(c3ccccc3n1S(=O)(=O)c1ccc(C)cc1)C2,·,·,·,9.1,·,·,·
CCCCn1c(CCNC(=O)c2cccs2)nc2ccccc21,-11.0,3.5,2.0,11.5,6.1,·,·
CCOCCCNC(=O)c1cc2cc3cc(OC)ccc3nc2o1,-3.1,109.5*,2.1,-94.8,-1.0,91.1*,66.2*
Cn1c(=N)c(S(=O)(=O)c2ccccc2)cc2c(=O)n3ccccc3nc21,·,60.3*,-1.1,-15.6,-15.2,71.2*,53.6*
COc1ccc(Cn2c(N)c(C(=O)NCc3ccco3)c3nc4ccccc4nc32)cc1,-32.6,61.4*,5.8,-65.2,99.4,190.1*,158.1*
CCCN1C(=O)c2[nH]nc(-c3ccccc3)c2C1c1ccc(F)cc1 (stereo not given),·,·,·,9.5,·,·,·
O=C(Nc1cccc2ccccc12)N1CCOCC1,0.3,45.2*,-1.6,-5.7,-2.4,122.4*,87.7*
Clc1ccc(CNc2cnccn2)cc1,2.9,71.2*,7.0,-44.6,-3.6,125.1*,92.4*
CN(C)C(=O)CSc1nnc(Cc2ccccc2)n1CC1CCCO1 (stereo not given),1.1,-4.5,-12.8,-10.3,1.3,·,·
C=CCN1C(=O)[C@@H](CC(=O)N2CCC(c3ccccc3)CC2)[C@]2(C(=O)OC)CCCCC=C12,·,·,·,0.5,·,·,·
CN(C)c1nc(-c2ccc([N+](=O)[O-])cc2)cs1,5.4,33.7*,11.7,2.8,-4.4,193.5*,141.6*
OC(COc1ccc(Br)cc1)CN1CCN(c2ccccc2)CC1 (stereo not given),·,1.4,4.5,-15.3,2.0,·,·
COc1cc(CNc2ncnc3c2[nH]c2ccc(C)cc23)cc(OC)c1,-0.3,35.4*,4.8,-18.2,85.4,-5.3,-0.5
COC(=O)[C@]12C[C@H](CC(=O)NCC34CC5CC(CC(C5)C3)C4)C(=O)N(Cc3ccco3)C1=C[C@H](COCc1ccccc1)O[C@@H]2C,·,·,·,11.3,·,·,·
CSc1ccc(/C=C/C(=O)OCC(=O)NC2CCCCCC2)cc1,·,29.7*,28.9,-3.6,·,+,196.0*
CN1CCc2nc(SCC(=O)Nc3cccc(F)c3)c(C#N)c(-c3cccs3)c2C1,28.5,-2.4,13.5,-11.4,6.0,·,·
CCNC(=O)COC(=O)c1ccc(-c2nc3ccccc3s2)s1,-4.0,59.1*,21.1,-3.9,99.0,+,+
COc1ccc(NC(=O)CN(C)C(=O)c2cc(-c3ccco3)nc3ccccc23)cc1,·,45.1*,13.6,-115.3,-5.7,+,+
O=C1CCCC2=C1C(c1ccco1)Nc1ccc3ccccc3c12 (stereo not given),-1.9,95.1*,22.5,-11.2,5.4,109.9*,76.5*
CCCN(CCC)CCCNC(=O)c1cc2c(-c3ccc(OC)c(OC)c3)nn(C)c2s1,0.7,2.9,10.8,15.3,-3.5,·,·
CCOc1ccc(Cc2nnc(SCC(=O)Nc3c(C)cccc3C)[nH]c2=O)cc1,0.9,7.1,10.7,11.0,-7.5,·,·
